The sample as a whole holds a higher share of hits than the screen did.
KDM5B inhibitor = blocks human KDM5B histone demethylase activity; Q9UGL1; KDM5B demethylase, FDH-coupled NADH fluorescence (FDH is formaldehyde dehydrogenase); Potency, µM (series often up to 57.7 µM), most hits filed as inhibitors; 220,000 tested, 2.6% active; AID 1347165; active means well fitted inhibition curve with a large enough effect; further: nearly all actives have a fitted effect of over 70% in size
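Coupled FDH/NAD⁺ fluorescence readout. KDM5BΔAP 200 nM final; compound titration, 10 min RT preincubation; substrate mix 12.5 µM H3K4me3, 25 µM 2-OG, 50 µM Fe(II), 100 µM ascorbate, 0.25 mM NAD⁺, 0.25 U/mL FDH; ΔRFU over 30 min.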
Each line names hits and unclear results; the compound was inactive in the other large screens.

COc1cccc(-c2cc3c(=O)n(CCNC(=O)c4ccccc4)ccn3n2)c1	none
Cc1cn2nc(C(=O)Nc3ccc(OC(F)(F)F)cc3)cc2c(N2CCSCC2)n1	KDM5B inhibitor 25µM
COc1cccc(NC(=O)NOCc2ccccc2)c1	none
CN1CCN(c2ccc(-c3cc4c(ccn4C)c(C(=O)NCCN4CCNC4=O)n3)cc2)CC1	none
N#Cc1ccc(OCC(=O)NOCc2ccccc2)cc1	none
COc1cccc(CN(C)CC(=O)NC(=O)NC2CC2)c1OC	none
CC(=O)N1CCC2(C1)N=C(c1ccncc1)C(=O)N2 (configuration not stated)	none
C#CC1(O)C(C)CN(C)CC1C (configuration not stated)	none
O=C(Nc1ccccc1)c1ccc(Cn2ccn3nc4c(c3c2=O)CCCC4)cc1	KDM5B inhibitor 22µM
COc1ccc(-c2noc(CCC(=O)Nc3ccn(C)n3)n2)cc1OC	none
Cc1ccc(F)cc1S(=O)(=O)NC1CCN(c2ccc(=O)n(CC3CC3)n2)CC1	KDM5B inhibitor 28µM
CCCc1noc(-c2ccn3c(CNC(=O)Cc4ccccc4OC)nnc3c2)n1	KDM5B inhibitor 18µM
O=C(O)c1ccc(CNCc2cccc3ccccc23)cc1	none
CN(C)CCNC(=O)CN1N=C(c2ccccc2)CCC1=O	none
CCC1CC(=O)NC(SC)=C1C#N (configuration not stated)	none
CCc1ccc(NS(=O)(=O)c2ccc3c(c2)C(C)(C)C(=O)N3)cc1	none
CCOC(=O)C1=C(CN2CCc3ccccc3C2)NC(=O)NC1c1ccc(CC)cc1 (configuration not stated)	none
Cc1ccc(NC(=O)c2cccc(N(C)C)c2)c(C)c1	none
O=C(c1cc2ccccc2[nH]1)N1CCC2(CCCCO2)CC1	none
COc1ccc([C@H]2C[C@@H](O)[C@@H](O)[C@@H]2NCc2ccc(Cl)cc2)cc1	none
Cc1cc(C)n(-c2nc3c(c(=O)n(CCc4ccccc4)c(=O)n3C)n2CC(C)C)n1	none
COCc1c(C(=O)NCC(c2ccco2)N2CCCC2)sc2cccc(F)c12 (configuration not stated)	none
COC[C@@H]1CN(c2ncccn2)C[C@H]1C(=O)NCc1ccccc1OC	KDM5B inhibitor 18µM
CCN(CC)CC#CC(OC)(c1ccccc1)C1CCCC1 (configuration not stated)	none
Cc1ccc2nc(-c3ccc4c(c3)OCO4)cc(C(=O)O)c2c1	none
Cc1cc(=O)n(CC(=O)Nc2ccc(Br)cc2F)c(N2CCc3ccccc3C2)n1	KDM5B inhibitor 14µM
CCCCCCCCNC(=O)/C(C#N)=C\C=C\c1ccccc1	none
CS(=O)(=O)N1CCC(Nc2nc3ccccc3o2)CC1	none
COc1ccc(C(=O)N2CCc3cn(C)c4cccc(c34)C2)c(C)c1	none
O=C(NCc1ccc2c(c1)OCO2)c1ccc2c(c1)N(Cc1cccc(Cl)c1)C(=O)c1ccccc1S2	none
O=C(c1cccnc1)N1CCC(OC2CCN(Cc3cccnc3)CC2)CC1	none
COc1ccc(NC(=O)Cn2cccc2-c2nc(-c3ccccc3)no2)cc1	none
Cc1ccc(-c2ccc3nnc(CNC(=O)CSc4ccncc4)n3n2)cc1	KDM5B inhibitor 28.2µM
CCN(Cc1ccncc1)C(=O)c1cc(-c2cnn(CC)c2)nc2cc(C)ccc12	KDM5B inhibitor 28µM
COc1ccccc1NC(=O)Cn1ccc2ccc(Cl)cc21	none
Cc1ccccc1NC1(c2nnnn2-c2ccccc2)CCCC1	none
COc1ccc(NC(=O)c2n[nH]c(=O)c3ccccc23)cc1OC1CCCC1	none
CC(=O)N1CCC(Nc2ncccc2-c2cc(-c3ccccc3)nc3c(C)noc23)CC1	KDM5B inhibitor 20µM
CCOc1ccc(-c2ccnc(N3CCOC(CN)C3)n2)cc1C(=O)O (configuration not stated)	KDM5B inhibitor 28.2µM
O=C1CC(c2noc(-c3ccccc3OC(F)(F)F)n2)CN1C1CCCCC1 (configuration not stated)	none
O=C(CSc1ccc2ccccc2n1)Nc1ccc2c(c1)OCCCO2	none
CC(C)c1ccc(COc2ccc(Cl)cc2C(N)=O)cc1	none
COc1ccc(-c2n[nH]c3c2CC(=O)N(Cc2ccccc2)C3)cc1OC	none
O=C(COC(=O)[C@@H]1CCCN1S(=O)(=O)c1ccc(Cl)cc1)Nc1ccc(F)cc1F	none
O=C(Nc1nonc1-c1ccc2c(c1)CCCC2)c1cc(=O)c2ccccc2o1	none
Clc1ccc(CN2CCC3(CC2)CC(Cc2ccccc2)=NO3)cc1	none
CC(C)c1ccc(/C=C(/C#N)C(=O)Nc2ccc(N3CCOCC3)cc2)cc1	none
c1ccc2c(-n3nnnc3SCc3nc4ccccc4[nH]3)cccc2c1	none
O=S(=O)(NCc1cc2cc(F)ccc2s1)c1ccc(Br)s1	none
COc1ccc(C(=O)N/C(=C\c2ccc(-c3cccc(C(F)(F)F)c3)o2)C(=O)NC(C)C)cc1	none
O=C(NCc1ccc(Cl)cc1)c1cc(-c2ccc(F)cc2)on1	none
CCOc1ccccc1/C=C/C(=O)c1cccc(O)c1	none
Cc1cccc(Oc2c(C(F)(F)F)oc3cc(OC(=O)c4cncc(Br)c4)ccc3c2=O)c1	none
COc1cccc(-c2cc(C(=O)NCc3c(C)cc(C)[nH]c3=O)c3c(c2)ncn3C)c1OC	none
COc1ccc(-c2ccnc3nc(C4CC4)nn23)c(F)c1	KDM5B inhibitor 25.1µM
Cc1ccccc1-c1[nH]nc2ncc(-c3cccnc3)nc12	KDM5B inhibitor 45µM
CCOc1cccc(CN2CCCC3(Cc4ccccc4CNC3=O)C2)c1 (configuration not stated)	none
Fc1ccc(-c2nnc3ccc(N4CCN(Cc5ccccc5)CC4)nn23)nc1	none
O=C(Nc1ccccc1)c1nc2c(o1)CCN(Cc1cccnc1)CC2	none
C=CCNC(=O)[C@@H]1Cc2cn(CC#CC)c3cccc(c23)[C@H](CC(C)C)N1	none
Cc1ccc(C)c(C(=O)CSc2nnnn2C)c1	none
O=C(CSc1nnc(-c2ccncc2)n1-c1ccc(Cl)cc1)NCc1ccc2c(c1)OCO2	none
O=S(=O)(NCc1csc(Br)c1)c1ccc(Br)s1	none
Cc1ccc(S(=O)(=O)CC(=O)c2cccc(Br)c2)cc1	none
O=C(O)COc1ccc(/C=C2/NC(=O)NC2=O)cc1Br	none
O=C(O)C(c1c[nH]c2cc(F)ccc12)N1CCN(CCNc2cc(=O)oc3ccccc23)CC1 (configuration not stated)	none
COc1cccc(NC(=O)c2cc3c(N4CCSCC4)nc(C)cn3n2)c1	KDM5B inhibitor 28µM
COc1ccc(NC(=O)Cn2nc3c(cc2=O)CCCCC3)cn1	none
O=C(/C=C/c1cccc([N+](=O)[O-])c1)N1CCN(c2ccccn2)CC1	none
CC(C)CN1CCN(C(=O)CCC[C@H]2NC[C@@H]3C[C@H]2CN(Cc2ccccc2)C3)CC1	KDM5B inhibitor 6.31µM
CCn1cnc2c1c(=O)n(CC(=O)Nc1ccc(OC)c(OC)c1)c(=O)n2Cc1ccccc1	none
CN(C)c1ccc(C(=O)N2CCCC(Cc3noc(-c4ccncc4)n3)C2)cc1 (configuration not stated)	none
O=C(Cn1cccc1-c1nc(-c2ccccc2)no1)NCCc1ccc(Cl)cc1	none
CN(Cc1cccc(C#N)c1)C(=O)Cc1cccs1	none
Cc1nn(-c2ccccc2)c(NC(=O)c2ccco2)c(-c2ccccc2)c1=O	none
CS(=O)(=O)N1CCc2cc(C(=O)c3cc4cc(Br)ccc4o3)ccc21	none
COc1ccc2[nH]cc(C(C(=O)O)N3CCCC3)c2c1 (configuration not stated)	none
COc1ccc(Cc2nnc(NC(=O)C3CC(=O)N(c4ccc(C)c(Cl)c4)C3)s2)cc1OC (configuration not stated)	none
Cc1ccc2[nH]c(CN3CC[C@H]4NCCC[C@]4(CO)C3)cc(=O)c2c1	KDM5B inhibitor 12.6µM

Screening results deposited in PubChem BioAssay by National Center for Advancing Translational Sciences (NCATS).
